From PubChem BioAssay AID1508625 (Wald Lab, School of Medicine, Case Western Reserve …, 2021)

Assay: small molecules boosting NK-mediated OVCAR3 lysis – imaging, primary NK cells, calcein-AM imaging, primary screen (AID 1508625);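 note: compound given to NK cells 16 h before adding targets at 1.5 to 1 ratio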;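 for z-score: more negative robust z means stronger NK killing of tumor cells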
Settings: OVCAR3 lysis by primary NK cells, at 5 µM; z-score: measured here: robust Z-score, single-point normalisation

Row | SMILES | corrected activity, negative = more killing | z-score
1 | O=C(c1cc(-c2ccc3c(c2)OCO3)nc2ccccc12)N1CCN(Cc2ccc3c(c2)OCO3)CC1 | -3.33% | -1.37
2 | CS(=O)(=O)N(CC(=O)N1CCOCC1)c1ccc2c(c1)OCCO2 | -1.8% | -1
3 | O=C(Nc1ccc(Br)cc1)c1ccc(Cl)c(S(=O)(=O)N2CCCCCC2)c1 | -9.39% | -2.91
4 | COC(=O)c1ccc(COC(=O)c2ccc([N+](=O)[O-])c(C)c2)cc1 | -0.897% | -0.499
5 | O=C(NN=C1CCCCC1)C(=O)Nc1ccc(Cl)cc1 | -4.69% | -1.99
6 | CCCC12CN3CC(C)(CN(C1)C31C(=O)Nc3ccc(Br)cc31)C2=O (configuration not stated) | -2.13% | -0.876
7 | Cc1ccccc1OCC(=O)N1N=C2CCCCC2C1(O)C(F)(F)F (configuration not stated) | -5.48% | -2.09
8 | Cc1ccc(-c2cc(C(=O)NN=Cc3cccnc3)[nH]n2)cc1 | -3.53% | -1.54
9 | COc1ccc(NC(=O)C(N)=O)cc1 | -3.82% | -1.62
10 | Cc1cc(C)n(C(=O)c2nn(C)cc2I)n1 | -2.43% | -0.913
11 | Cc1ccc(N2C(=O)C(N3C(=O)c4cccc([N+](=O)[O-])c4C3=O)C2c2ccc(F)cc2)cc1F (configuration not stated) | -2.91% | -0.904
12 | Cc1cccc(OCC(=O)N2CCN(S(C)(=O)=O)CC2)c1 | -2.23% | -0.994
13 | Cc1ccc(NC(=O)CSc2nnc(N3C(=O)c4ccccc4C3=O)s2)c(C)c1 | -5.41% | -1.68
14 | CC1(C)COC(c2ccccc2)=N1 | -5.76% | -1.78
15 | CCOc1cccc(C=NN2CCN(Cc3ccccc3)CC2)c1O | -2.77% | -1.21
16 | c1ccc(CN2CCN(Cc3ccc4ccccc4c3)CC2)nc1 | -2.43% | -1.08
17 | Cc1c(NC(=O)COc2ccc(Oc3ccccc3)cc2)c(=O)n(-c2ccccc2)n1C | 1.22% | 0.434
18 | CC1CC(C)CN(C(=O)c2c[nH]c3ccc(S(=O)(=O)N4CCOCC4)cc3c2=O)C1 (configuration not stated) | -2.85% | -1.04
19 | CC(C)c1ccc(NC(=O)C2c3ccccc3C(=O)N(C)C2c2cccs2)cc1 (configuration not stated) | -7.64% | -1.9
20 | CCOC(=O)c1c(NC(=O)c2ccccc2F)sc(C(=O)Nc2cccc(Cl)c2)c1C | -1.46% | -0.517
21 | COc1ccc(-c2coc3c(C)c4oc(=O)c5c(c4cc23)CCC5)cc1 | -3.7% | -1.1
22 | CC(=O)Nc1cccc(N=Cc2cc(Cc3ccccc3)cc([N+](=O)[O-])c2O)c1 | -1.97% | -0.698
23 | CC(=O)SCCC(=O)N1C(C)CCCC1C(=O)O (configuration not stated) | -3.02% | -1.19

Row | SMILES | corrected activity, negative = more killing | z-score
24 | COc1ccc(C2=NN(c3nc(-c4ccc(OC)c(F)c4)cs3)C(c3ccco3)C2)cc1 (configuration not stated) | -2.68% | -1.01
25 | COc1cccc(-n2c(SCC(=O)Nc3ccccc3F)nc3c([nH]c4ccccc43)c2=O)c1 | -10.8% | -2.69
26 | COCCN(CCOC)C(=O)c1cc2c(=O)n3ccccc3nc2s1 | -1.77% | -0.502
27 | CCOc1ccc(OCC)c(NC(=O)C2(S(=O)(=O)c3ccc(Cl)cc3)CC2)c1 | -4.65% | -1.32
28 | Cc1ccc(S(=O)(=O)NN=Cc2ccc(I)cc2)cc1 | -2.58% | -0.82
29 | CC1(C)CC(c2csc(N)n2)CCO1 (configuration not stated) | -2.99% | -1.14
30 | Cc1ccc(NC(=O)CCNC(=O)Cn2cnc3ccccc3c2=O)c(Br)c1 | -0.469% | -0.149
31 | COc1cccc(C(=O)N2CCN(CC3CC=CCC3)CC2)c1OC (configuration not stated) | -3.28% | -1.46
32 | CC(C)NC(=O)CCNC(=O)Cn1cnc2sc3c(c2c1=O)CCCC3 | -6.97% | -2.22
33 | C#CCN1C(=O)C(O)(CC(=O)c2cccc3ccccc23)c2ccccc21 (configuration not stated) | -5.41% | -2.06
34 | Cc1oc(-c2cccc(Br)c2)nc1CN1CCC(C(=O)NCc2ccc(Cl)cc2)CC1 | -6.33% | -1.71
35 | O=C(NN=Cc1cccnc1)c1cc(C2CC2)[nH]n1 | -2.36% | -1.03
36 | COc1cc(C(=S)N2CCCCC2)cc(OC)c1OC(=O)c1cccc2ccccc12 | -9.1% | -3.43
37 | Cc1ccc(C=C(NC(=O)c2ccc(C)cc2)c2nc3ccccc3[nH]2)cc1 | -1.41% | -0.73
38 | Cc1c(N=Cc2c[nH]c3ccccc23)cccc1[N+](=O)[O-] | -2.05% | -0.872
39 | COc1ccc(OC)c(C2Nc3ccccc3NC3=C2C(=O)CC(C)(C)C3)c1 (configuration not stated) | -5.96% | -1.85
40 | COc1ccc(Nc2ccncc2[N+](=O)[O-])cc1 | -5.75% | -3.2
41 | Cc1cccc(C)c1OCCCCCCN1CCOCC1 | -1.15% | -0.473
42 | C=CCn1c(-c2ccc3[nH]c(C)c(C)c3c2)n[nH]c1=S | -6.13% | -2.23
43 | Cc1cc(C)cc(NC(=O)c2cc(S(=O)(=O)NC3CCCCC3)ccc2F)c1 | -5.25% | -1.42
44 | CCCCC1CC(CN2C(=O)NC(C)(C)C2=O)OC1=O (configuration not stated) | -2.13% | -0.811
45 | Cc1ccc(-n2nc(C)c(C=Cc3onc(C)c3[N+](=O)[O-])c2C)cc1 | -6.18% | -1.84
46 | O=C(COc1ccc(Br)cc1)NCc1ccco1 | -0.415% | -0.147

Row | SMILES | corrected activity, negative = more killing | z-score
47 | COC(=O)C1C(=O)C2=C(CC1C)NC(C)=C(C(=O)OC1CCCC1)C2c1ccccc1OC(C)C (configuration not stated) | -2.11% | -0.524
48 | CSCCOC(=O)C1=C(C)NC(=O)NC1c1cccc([N+](=O)[O-])c1 (configuration not stated) | 0.214% | 0.0664
49 | COc1ccc(-c2ccc3c(N)c(C(=O)Nc4ccc(Br)cc4)sc3n2)cc1 | -3.35% | -1
50 | CC(=NNC(=S)Nc1cccc(C)c1)c1cccc(N)c1 | -5.28% | -2.08
51 | O=C(CSCc1ccccc1F)N1CCc2ccccc21 | -9.83% | -2.65
52 | CCc1cc(=O)oc2c(C)c(OCC(=O)c3cccc(OC)c3)ccc12 | -4.48% | -1.67
53 | O=C1c2cccc([N+](=O)[O-])c2C(=O)N1C1C(=O)N(c2cccc(C(F)(F)F)c2)C1c1ccc(F)cc1 (configuration not stated) | -1.05% | -0.327
54 | COc1ccc(C(O)=C2C(=O)C(=O)N(c3ccccn3)C2c2ccc(C(C)C)cc2)cc1 (configuration not stated) | -1.15% | -0.498
55 | Cc1cc(-n2c(N)c(C(N)=O)sc2=S)ccc1Cl | -4.14% | -1.1
56 | CN(C)c1ccc(C=CC=C2SC(=S)N(Cc3ccccc3)C2=O)cc1 | -3.62% | -1.88
57 | CCc1ccc(-n2c(CCC(=O)O)ccc2-c2ccc(F)cc2)cc1 | -1.11% | -0.331
58 | CC(=O)N1CCc2[nH]c3ccccc3c2C1 | -1.79% | -0.676
59 | COc1ccc(NC(=O)CN(C)S(=O)(=O)c2cccs2)cc1OC | -4.46% | -1.26
60 | COCCNCC(O)Cn1c2ccccc2c2ccccc21 (configuration not stated) | 2.4% | 0.916
61 | Cc1ccc(C2C(=C(O)c3ccc(Cl)cc3)C(=O)C(=O)N2CCCn2ccnc2)cc1 (configuration not stated) | -3.13% | -1.2
62 | O=C(CCCCCn1c(=S)[nH]c2cc3c(cc2c1=O)OCO3)N1CCN(c2ccc(Cl)cc2)CC1 | -2.25% | -0.597
63 | CC(=O)Nc1ccc(-n2c(C)ccc2C)c(C(=O)O)c1 | -2.26% | -1.01
64 | Cc1ccc(C(=O)N2C(=O)C(c3ccccc3)Oc3ccccc32)cc1 (configuration not stated) | -10.8% | -3.35
65 | O=C(c1ccc(Cn2c(=S)[nH]c3cc4c(cc3c2=O)OCO4)cc1)N1CCC(N2CCCCC2)CC1 | -3.36% | -0.889
66 | CCC(Cc1ccccc1)NS(=O)(=O)c1ccc(F)c(C(=O)Nc2ccc(C)c(F)c2)c1 (configuration not stated) | -2.04% | -0.551
67 | CCOC(=O)c1sc(N2C(=O)C(=O)C(=C(O)c3ccccc3)C2c2ccc(C(C)(C)C)cc2)nc1C (configuration not stated) | -1.11% | -0.48
68 | COc1ccc(NC(=O)NCCc2ccncc2)cc1 | 0.111% | 0.0619
69 | O=C(Nc1ccccc1-c1nc2ccccc2[nH]1)c1ccc(S(=O)(=O)N2CCCC2)cc1 | 0.864% | 0.306

Row | SMILES | corrected activity, negative = more killing | z-score
70 | CN1CCc2c(sc3c2C(=O)NC(c2cccc(OCc4ccccc4)c2)N3)C1 (configuration not stated) | -3.2% | -0.991
71 | COc1ccc(OC)c(C2NC(=S)NC(C)=C2C(=O)Nc2ccccc2)c1 (configuration not stated) | -2.97% | -0.92
72 | COc1ccc(Cc2nc3c4c5c(sc4ncn3n2)C(C)(C)NC(C)(C)C5)cc1OC | -2.36% | -1.03
73 | CCOC(=O)c1ccc(NC(=O)C2CCN(C(=O)c3cccs3)CC2)cc1 | -6.67% | -2.48
74 | O=[N+]([O-])c1ccc2[nH]c3c(c2c1)CCCC3NC1Cc2ccccc2C1 (configuration not stated) | 0.0593% | 0.0259
75 | Cc1sc2ncn(CC(=O)Nc3ccc(Oc4ccccc4)cc3)c(=O)c2c1S(=O)(=O)N1CCN(C)CC1 | -6.04% | -1.5
76 | N#Cc1c(SCC(=O)c2ccccc2)nsc1SCC(=O)c1ccccc1 | -5.48% | -2.94
77 | O=C(c1ccncc1)N1CCN(CC2CC=CCC2)CC1 (configuration not stated) | -3.11% | -1.39
78 | CCCCC(=O)NC(=S)Nc1ccc(Cl)c(C(=O)O)c1 | -4.41% | -1.64
79 | O=C(Nc1ccc(Oc2ccccc2)cc1)c1nn(-c2ccc(Cl)cc2)c(=O)c2ccccc12 | -3.15% | -1.69
80 | COC(=O)c1conc1-c1ccccc1OC | -3.1% | -1.35
81 | Cc1ccc(C2C(C(=O)c3ccco3)=C(O)C(=O)N2c2nnc(C)s2)cc1 (configuration not stated) | -5.27% | -2.29
82 | CCOC(=O)Cc1ccc(N(Cc2ccccc2)S(=O)(=O)c2cc(C)ccc2C)cc1 | -11.3% | -3.06
83 | O=C(c1ccc(COCC(F)(F)F)o1)N1CCCCCC1 | -2.9% | -1.19
84 | Cc1ccc2cccnc2c1[N+](=O)[O-] | -3.53% | -0.744
85 | CCOc1ccc(-n2c(=O)c3c(C)c(C)sc3n(CC(=O)N3CC(C)CC(C)C3)c2=O)cc1 (configuration not stated) | -4.39% | -1.25
86 | CCOC(=O)c1ccc2c(c1)[C@@H]1C=CC[C@@H]1[C@H](c1ccccc1C(F)(F)F)N2 | -3.03% | -0.905
87 | O=C1c2ccccc2C(=O)N1CCCCCCN1CCN(c2cccc(Cl)c2)CC1 | -4.02% | -0.848
88 | COc1ccc(C(=O)Nc2ccc(-c3nc4cc(C)cc(C)c4o3)cc2)cc1OC | 2.2% | 0.681
89 | c1nc(N2CCCCCC2)c2[nH]cnc2n1 | -0.464% | -0.115
90 | O=C1c2ccccc2C(=O)c2c1cc(F)cc2N1CCCCC1 | -1.34% | -0.401
91 | Cc1cc(Cl)ccc1OC(C)C(=O)n1cnc2ccccc21 (configuration not stated) | -1.02% | -0.42
